Among the data in PubChem BioAssay (Tox21) are Potency values, retold here.

Test [1] concerns the target Gonadotropin-releasing hormone receptor (Homo sapiens) (UniProt P30968). In words: Human gonadotropin-releasing hormone receptor (GnRHR) small molecule agonists, calcium flux assay in GnRHR-HEK293 cells (AID 1920063). Note: nearly all actives have a fitted effect of over 35% in size. Note: potency is the fitted concentration of half-maximal effect. The gist of the method: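 Stable human GnRHR HEK293 line. 18 h plating, then calcium dye for 1 h at 37 C. Agonist-mode compound addition from DMSO stocks; fluorescence monitored 3 min.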
On the technique in general: A change in cytosolic calcium serves as a functional read-out for many receptors and channels.

For test [2], the target named is KiSS-1 receptor (Homo sapiens) (UniProt Q969F8). Briefly: Human kisspeptin (KISS1R) small molecule agonists, calcium flux assay in KISS1R-HEK293 cells (AID 1920064; active = well fitted activation curve with a large enough effect in the repeat runs; note: potency is the fitted concentration of half-maximal effect). In a few lines: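 After overnight (18 h) culture at 37 C/5% CO2, human KISS1R-HEK293 cells received calcium dye for 1 h, then test compound; emission at 540 nm (excitation 480 nm) was tracked for 3 min.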

A short description of test [3]: G protein-coupled receptor (GPCR) small molecule agonists, calcium flux assay: HEK293 wild type cell line counter screen (AID 1920065). Note: potency is the fitted concentration of half-maximal effect. The gist of the method:
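Following 18 h incubation at 37 C/5% CO2, plates got calcium dye for 1 h; compounds, ATP or DMSO were then pinned in and fluorescence followed kinetically (480/540 nm).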

Test [4] is described as follows: p53 small molecule agonists, cell-based qHTS assay with human liver microsomes (AID 1963577).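 Note: p53 response element beta-lactamase reporter cells with liver microsomes plus NADPH.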 In a few lines:
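p53RE-bla cells; 5 h settle, 37 C/5% CO2; cpd + HLM 0.5 mg/mL + NADPH 0.5 mg/mL (final); 16 h 37 C; LiveBLAzer 2 h RT dark; fluorescence readout.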
On the technique in general: Quantitative high-throughput screening tests each substance at several concentrations.

Test [5] is described as follows: p53 small molecule agonists, cell-based qHTS assay with rat liver microsomes (AID 1963578). In a few lines: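 Rat liver microsome activation: microsomes 0.5 mg/mL, NADPH 0.5 mg/mL final; p53RE-bla cells, 16 h 37 C; LiveBLAzer readout, 2 h RT dark.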
Test [6] is described as follows: p53 small molecule agonists, cell-based qHTS assay with human liver microsomes: qHTS cell viability counter screen (AID 1963579). Note: nearly all actives have a fitted effect of over 45% in size. In a few lines: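 Luminescent CellTiter-Glo read-out, 30 min at room temperature, gauged cytotoxicity in p53RE-bla cells exposed 16 h at 37 C to DMSO-dissolved compounds with metabolic activation by human liver microsomes and NADPH, each 0.5 mg/mL final.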

A short description of test [7]: p53 small molecule agonists, cell-based qHTS assay with rat liver microsomes: qHTS cell viability counter screen (AID 1963580). Note: nearly all actives have a fitted effect of over 45% in size. In a few lines:
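Rat liver microsome (0.5 mg/mL final) and NADPH (0.5 mg/mL final) co-incubation with compounds for 16 h at 37 C on HCT-116 p53RE-bla cells; cytotoxicity taken from intracellular ATP luminescence.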

Test [8] can be described thus: p53 small molecule agonists, cell-based qHTS assay: qHTS cell viability counter screen (AID 1963581). Note: nearly all actives have a fitted effect of over 45% in size. In a few lines: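 qHTS counter screen: 16 h compound exposure at 37 C of p53RE-bla HCT-116 cells (4,000 per well, seeded 5 h prior), cell viability by ATP luminescence.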
Test [9] has as its target 5-hydroxytryptamine receptor 2A (Homo sapiens) (UniProt P28223). In words: 5-hydroxytryptamine receptor 2A (HTR2A) small molecule antagonists, cell-based qHTS assay (AID 1963586). Note: nearly all actives have a fitted effect of over 45% in size. Note: potency is the fitted concentration of half-maximal effect. In a few lines: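 CHO cells stably expressing human HTR2A were plated for 18 h at 37 C, then loaded with calcium dye for 1 h. Compounds were preincubated 5 min at room temperature before DOI (4 nM solution) was added. Kinetic fluorescence was read for 3 min.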

The target is the same in test [10]. In words: 5-hydroxytryptamine receptor 2A (HTR2A) small molecule agonists, cell-based qHTS assay (AID 1963587). Note: nearly all actives have a fitted effect of over 30% in size. Note: potency is the fitted concentration of half-maximal effect. In a few lines: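 Kinetic calcium-flux fluorescence (2 min, 1 sec intervals) after compound addition in agonist mode. HTR2A-CHO cells were cultured 18 h, then dye-loaded 1 h at 37 C.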
In test [11] the target is Muscarinic acetylcholine receptor M1 (Homo sapiens) (UniProt P11229). Briefly: Cholinergic receptor muscarinic 1 (CHRM1) small molecule agonists, cell-based qHTS assay (AID 1963589). Note: nearly all actives have a fitted effect of over 35% in size. In a few lines: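 Kinetic fluorescence (1 s intervals) of calcium-sensitive dye in human M1 CHO cells after compound addition; cells pre-incubated 18 h at 37 C/5% CO2 and dye-loaded 1 h.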

For test [12], the target named is Beta-2 adrenergic receptor (Homo sapiens) (UniProt P07550). In words: Adrenergic beta2 receptor (ADRB2) small molecule antagonists, cell-based qHTS assay (AID 1963592). Note: series mostly up to about 92 µM; nearly all actives have a fitted effect of over 50% in size. In a few lines:
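Assay format: CHO-ADRB2 cells, 18-20hr seeding at 37C/5% CO2, then compound plus 1nM isoproterenol agonist mix for 0.5hr RT. Homogeneous time-resolved fluorescence cAMP detection after 1hr, expressed as 665/615 nm ratio.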

The target is the same in test [13]. In words: Adrenergic beta2 receptor (ADRB2) small molecule agonists, cell-based qHTS assay (AID 1963593).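 Note: CHO cells stably overexpressing human ADRB2.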 The gist of the method: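 CHO cells stably over-expressing ADRB2 were plated overnight at 37C, then dosed with compounds plus a stimulation mix containing 100uM IBMX and 25uM Ro-20-1724 for 0.5hr at room temperature. cAMP was measured by HTRF competition, 1hr.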

In test [14] the target is D(2) dopamine receptor (Homo sapiens) (UniProt P14416). Briefly: Dopamine D2 receptor (DRD2) small molecule agonists, cell-based qHTS assay (AID 1963594). Note: nearly all actives have a fitted effect of over 35% in size. In a few lines:
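cAMP accumulation in DRD2-HEK293 cells measured by HTRF after 1 h detection; compounds added 10 min before NKH477 (200nM […]) forskolin-analogue stimulation, 30 min at room temperature, with Ro20-1724 present at 0.1 mM final.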

Test [15] shares this target. In words: Dopamine D2 receptor (DRD2) small molecule antagonists, cell-based qHTS assay (AID 1963595; active = well fitted inhibition curve with a large enough effect in the signal ratio in the repeat runs, with a control signal flat; the % refers to the signal ratio; note: potency is the fitted concentration of half-maximal effect). In a few lines:
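HEK293 cells stably expressing DRD2, preincubated with 0.1 mM Ro20-1724 and compounds 10 min, were stimulated with 200 nM NKH477 plus 12 nM quinpirole for 30 min at room temperature; cAMP measured by HTRF (665/620 nm).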

The nature of test [16]: cAMP Responsive Elements (CRE) small molecule agonists, cell-based qHTS assay (AID 1963590). Note: potency is the fitted concentration of half-maximal effect. The gist of the method:
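Test agents in DMSO were incubated 3 h at 37 C/5% CO2 with CRE-bla HEK 293T cells seeded 18 h earlier; LiveBLAzer B/G FRET substrate was added and read after 2 h at room temperature.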

Test [17] has as its target Muscarinic acetylcholine receptor M1 (Homo sapiens) (UniProt P11229). Briefly: Cholinergic receptor muscarinic 1 (CHRM1) small molecule antagonists, cell-based qHTS assay (AID 1963588). Note: nearly all actives have a fitted effect of over 40% in size. In a few lines: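 Compounds were tested at 15 concentrations in three independent runs. Dye-loaded CHRM1-CHO cells were exposed 5 min at room temperature before stimulation by acetylcholine added at 50nM. Intracellular calcium was read kinetically on FDSS for 3 min.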

Test [18] can be described thus: cAMP Responsive Elements (CRE) small molecule antagonists, cell-based qHTS assay (AID 1963591; active = well fitted inhibition curve with a large enough effect in the signal ratio in the repeat runs, not every such curve was filed as active; the % refers to the signal ratio). In a few lines: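 Reporter line CRE-bla HEK 293T in dialyzed-FBS DMEM; cells preincubated 18 h, treated 3 h with compound plus NKH477 (0.25 uM final); LiveBLAzer FRET, 2 h RT.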
Test [19] can be described thus: p53 small molecule agonists, cell-based qHTS assay (AID 1963582; active = well fitted activation curve with a large enough effect in the signal ratio in the repeat runs, not every such curve was filed as active; the % refers to the signal ratio). In a few lines:
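Measured: fluorescence from cleaved LiveBLAzer substrate. System: p53RE-bla cells, 16 h compound treatment at 37 C, 2 h substrate step at room temperature.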

Unmarked numbers belong to inactive results. Inconclusive results are not listed. The source made the active and inactive calls. Unless noted, calls come from the whole dose curve.

Sequence of Beta-2 adrenergic receptor (Homo sapiens) (P07550 whole entry, looked up): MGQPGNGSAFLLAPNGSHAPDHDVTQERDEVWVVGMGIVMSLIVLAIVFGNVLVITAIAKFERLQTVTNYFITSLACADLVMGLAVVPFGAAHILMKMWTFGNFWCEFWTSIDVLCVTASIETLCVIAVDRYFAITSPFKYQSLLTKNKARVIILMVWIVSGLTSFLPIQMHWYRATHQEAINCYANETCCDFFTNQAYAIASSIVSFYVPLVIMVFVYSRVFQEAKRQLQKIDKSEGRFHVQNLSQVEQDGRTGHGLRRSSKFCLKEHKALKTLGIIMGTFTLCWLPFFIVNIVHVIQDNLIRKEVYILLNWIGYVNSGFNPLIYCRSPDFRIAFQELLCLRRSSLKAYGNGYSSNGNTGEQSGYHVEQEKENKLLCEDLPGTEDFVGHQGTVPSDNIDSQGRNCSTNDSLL
Sequence of KiSS-1 receptor (Homo sapiens) (Q969F8 whole entry, looked up): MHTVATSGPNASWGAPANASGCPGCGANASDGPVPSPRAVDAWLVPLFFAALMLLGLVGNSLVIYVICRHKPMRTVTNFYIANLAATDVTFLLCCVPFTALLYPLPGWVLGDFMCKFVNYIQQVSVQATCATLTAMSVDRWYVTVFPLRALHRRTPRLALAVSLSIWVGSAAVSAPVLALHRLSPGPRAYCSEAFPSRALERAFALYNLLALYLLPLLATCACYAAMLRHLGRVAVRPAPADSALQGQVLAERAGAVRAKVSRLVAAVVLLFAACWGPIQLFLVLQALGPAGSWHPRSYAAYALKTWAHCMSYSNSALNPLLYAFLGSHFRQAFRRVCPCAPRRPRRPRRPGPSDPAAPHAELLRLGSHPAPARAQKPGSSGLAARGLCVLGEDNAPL
Sequence of Gonadotropin-releasing hormone receptor (Homo sapiens) (P30968 whole entry, looked up): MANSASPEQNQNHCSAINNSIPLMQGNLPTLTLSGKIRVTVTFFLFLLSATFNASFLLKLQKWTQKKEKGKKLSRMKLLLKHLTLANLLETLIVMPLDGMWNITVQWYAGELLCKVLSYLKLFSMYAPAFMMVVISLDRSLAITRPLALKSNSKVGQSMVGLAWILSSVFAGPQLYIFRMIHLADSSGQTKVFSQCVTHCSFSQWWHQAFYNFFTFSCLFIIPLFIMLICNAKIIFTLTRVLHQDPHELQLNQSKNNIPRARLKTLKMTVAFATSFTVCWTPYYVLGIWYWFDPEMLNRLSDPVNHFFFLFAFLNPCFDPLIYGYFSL
Sequence of Muscarinic acetylcholine receptor M1 (Homo sapiens) (P11229 whole entry, looked up): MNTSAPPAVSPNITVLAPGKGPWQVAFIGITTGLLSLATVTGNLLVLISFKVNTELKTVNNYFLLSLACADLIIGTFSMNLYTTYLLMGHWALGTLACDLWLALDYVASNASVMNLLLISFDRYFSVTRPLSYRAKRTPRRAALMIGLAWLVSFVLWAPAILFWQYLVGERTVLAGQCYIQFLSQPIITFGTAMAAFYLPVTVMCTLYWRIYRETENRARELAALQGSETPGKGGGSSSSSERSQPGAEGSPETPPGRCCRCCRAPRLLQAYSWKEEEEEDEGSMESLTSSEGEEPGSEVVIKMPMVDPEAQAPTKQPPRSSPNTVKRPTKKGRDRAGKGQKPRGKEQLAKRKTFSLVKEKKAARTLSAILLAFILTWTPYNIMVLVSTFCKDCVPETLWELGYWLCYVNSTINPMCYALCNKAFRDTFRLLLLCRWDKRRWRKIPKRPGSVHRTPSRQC
Sequence of 5-hydroxytryptamine receptor 2A (Homo sapiens) (P28223 whole entry, looked up): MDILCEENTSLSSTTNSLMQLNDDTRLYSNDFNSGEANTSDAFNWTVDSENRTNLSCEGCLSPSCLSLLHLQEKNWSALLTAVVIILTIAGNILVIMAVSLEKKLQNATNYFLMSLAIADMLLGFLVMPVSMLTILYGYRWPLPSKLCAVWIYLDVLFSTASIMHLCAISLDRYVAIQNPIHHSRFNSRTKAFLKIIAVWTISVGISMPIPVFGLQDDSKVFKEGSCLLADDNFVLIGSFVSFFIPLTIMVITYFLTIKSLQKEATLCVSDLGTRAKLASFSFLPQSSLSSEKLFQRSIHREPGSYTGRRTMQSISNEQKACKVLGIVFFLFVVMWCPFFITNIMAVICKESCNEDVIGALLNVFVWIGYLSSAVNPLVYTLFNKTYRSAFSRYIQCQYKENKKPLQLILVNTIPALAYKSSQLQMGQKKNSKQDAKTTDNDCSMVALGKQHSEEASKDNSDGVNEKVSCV
Sequence of D(2) dopamine receptor (Homo sapiens) (P14416 whole entry, looked up): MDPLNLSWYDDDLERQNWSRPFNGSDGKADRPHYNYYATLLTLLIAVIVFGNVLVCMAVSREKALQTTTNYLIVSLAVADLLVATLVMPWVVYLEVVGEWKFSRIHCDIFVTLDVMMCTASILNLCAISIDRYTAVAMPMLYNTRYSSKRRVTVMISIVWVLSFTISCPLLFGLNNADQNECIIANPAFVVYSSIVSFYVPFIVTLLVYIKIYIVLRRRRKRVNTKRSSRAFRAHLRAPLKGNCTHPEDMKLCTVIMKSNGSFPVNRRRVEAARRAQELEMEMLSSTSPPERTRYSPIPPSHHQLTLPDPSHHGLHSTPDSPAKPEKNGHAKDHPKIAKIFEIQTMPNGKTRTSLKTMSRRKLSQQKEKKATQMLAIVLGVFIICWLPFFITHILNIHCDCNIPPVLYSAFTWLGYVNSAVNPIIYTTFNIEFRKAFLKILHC

In the case of `CCCCCCCCCc1ccc(OCCOCCO)cc1`, the Potency in test [1] is 13 µM (active); in test [9], 5.58 µM (active); in test [10] it was 20.5 µM (active); in test [15], 25.6 µM (active). In addition, the Potency entry in [2], in test [3], in test [4], in [5], in test [6] and in test [7] was “inactive” each time. Further, the Potency entry in [8], in test [11], in test [12], in test [13] and in test [14] was “inactive” throughout.

With `COc1cc2c(cc1OC)-c1cc(=Nc3c(C)cc(C)cc3C)n(C)c(=O)n1CC2`, the Potency entry in test [1], in test [2], in test [3], in [4], in test [5] and in test [7] was “inactive” each time. Moreover, the Potency result in test [8], in test [9], in test [10], in test [12] and in test [14] was “inactive” throughout. The Potency was 4.22 µM (active) in test [16] and 15 µM (active) in test [15].

As to `O=C(Nc1cccc([N+](=O)[O-])c1)c1cc2ccccc2cc1O`, the Potency result in test [1], in test [2], in test [3], in test [4], in test [5] and in test [7] was “inactive” each time. Also, the Potency result in [8], in test [9], in test [17], in [11], in test [12] and in [14] was “inactive” in each case. In addition, the Potency result in test [15] was “inactive”.

`Nc1ccn(C2CO[C@H](CO)O2)c(=O)n1` (some centres not stated): the Potency was 4.25 µM (active) in test [1], 6.74 µM (active) in test [2], 16.9 µM (active) in test [3] and 7.56 µM (active) in [10]. Moreover, the Potency result in [4], in [5], in test [6], in [7], in test [8] and in test [17] was “inactive” each time. Further, the Potency entry in test [16], in [18], in [13], in test [14] and in test [15] was “inactive” each time.

As for `COC(=O)C1=C(C)NC(C)=C(C(=O)OCCCN2CCC(c3ccccc3)(c3ccccc3)CC2)C1c1cccc([N+](=O)[O-])c1` (configuration not stated), the Potency entry in [1], in test [2], in test [3], in [4], in test [5] and in [6] was “inactive” each time. The Potency result in test [7], in test [8], in test [10], in test [17], in test [11] and in test [12] was “inactive” throughout. The Potency entry in test [14] and in [15] was “inactive” in each case.

With `C=C(C)[C@@H]1CC=C(C)CC1`, the Potency entry in test [1], in [2], in test [3], in test [4], in [5] and in test [6] was “inactive” each time. Moreover, the Potency entry in [8], in test [19], in [10], in test [17], in [11] and in test [16] was “inactive” each time. The Potency result in [18], in [12], in test [13], in [14] and in [15] was “inactive” throughout.

Consider `CCCCC(CC)CN1CN(CC(CC)CCCC)CC(C)(N)C1` (configuration not stated), for which the Potency result in [1], in [2], in [3], in [4], in test [5] and in test [6] was “inactive” throughout. Further, the Potency entry in test [7], in [8], in test [19], in [17], in test [11] and in test [18] was “inactive” each time. Moreover, the Potency entry in test [12], in test [14] and in test [15] was “inactive” in each case.
